# Source: PubChem BioAssay (Tox21)
# A number with no mark means an inactive call. Calls follow the shape of the dose curve; as a rule, active = well fitted activation curve with a large enough effect in the repeat runs; inconclusive = weak or mixed curves; inactive = flat fitted curve, though single readings scatter.
# Experiment: A CellTox Green Cytotoxicity Assay to monitor cytotoxicity in HEK293 cells - 0 hour (AID 1224869); also: nearly all actives have a fitted effect of over 50% in size
# Conditions: CellTox Green fluorescence; series mostly up to 76.8 µM; cytotoxicity: at the top concentration
# From the text: National Center for Advancing Translational Sciences [NCATS]
# NIH Chemical Genomics Center [NCGC]
# U.S. Environmental Protection Agency [EPA]
# National Institutes of Environmental Health Sciences [NIEHS]
# National Toxicology Program [NTP]
# Cell-based models are critical for drug discovery. Determining the natural cytotoxic effects resulting from test compounds is an essential research activity. A CellTox Green Cytotoxicity Assay to monitor cytotoxicity in real time of continues cell culture during 40 hours of the compound treatment was used to screen Tox21 10K library compounds in Hek293 cells. CellTox Green Cytotoxicity Assay is a nonlytic, homogeneous, biofluorescent method to measure cytotoxicity in cell culture after experimental manipulation. The assay system uses a proprietary asymmetric cyanine dye that is excluded from viable cells but preferentially stains the dead cell's DNA. […] Viable cells produce no appreciable increases in fluorescence. Therefore, the fluorescence signal produced by the binding interaction with dead cell DNA is proportional to cytotoxicity.
# The mixture of Hek293 cell suspension and reagents were dispensed at 600cells/6 ul/well in 1536-well tissue culture treated black solid bottom plates using a Multidrop dispenser. After the assay plates were incubated at a 37 C/5% CO2 incubator for 5 hours, 23 nL of compounds dissolved in DMSO, positive and negative controls was transferred to the assay plate by a pintool work station. The plates were incubated at 37 C for 40 hours. The fluorescence intensity were measured at 0h, 8h, 16h, 24h, 32h and 40h time points using ViewLux plate reader during compound treatment.
# % is scaled to controls: 0 for no effect and ±100 for the full control effect.
row,Compound,cytotoxicity
1,CC1=CC[C@H](CC=O)C1(C)C,-2.99%
2,C=COCCOCCOC=C,-0.481%
3,O=C(O)c1ccc(OCCN2CCCCC2)cc1,-10.6% [at 35.3 µM]
4,CN(C)CCOCCN(C)CCO,-0.0644%
5,C=C(C)C(=O)OC,0.7%
6,CC(C)CCO,4.45%
7,COCCOCCOCCOC,-7.6%
8,CC(=O)c1ccc2c(c1)CCCC2,-3.81%
9,Cc1ccc(S(=O)(=O)NC(=O)NC2CCCCCCC2)cc1,1.92% [at 35.3 µM]
10,O=S(=O)(O)SSS(=O)(=O)O,4.61%
11,Cc1cccc(Nc2ccncc2S(=O)(=O)NC(=O)NC(C)C)c1,-0.985% [at 35.3 µM]
12,O=C(O)CCNC(=O)c1ccccc1,-0.83% [at 35.3 µM]
13,CN[C@@H]1[C@H](O)[C@H](NC)[C@H]2O[C@@]3(O)C(=O)C[C@@H](C)O[C@H]3O[C@@H]2[C@H]1O,-7.03% [at 35.3 µM]
14,O=C(COCCOCCOCC(=O)Nc1c(I)cc(I)c(C(=O)O)c1I)Nc1c(I)cc(I)c(C(=O)O)c1I,0.936% [at 35.3 µM]
15,CC(=O)OC(C(=O)c1ccccc1)c1ccccc1 (stereo not given),2.03%
16,CCCCCCCCOC(C)=O,-6.49%
17,CCC(=O)OCCC(C)CCC=C(C)C (stereo not given),6.43%
18,CCCCOC(=O)C(=O)OCCCC,-3.03%
19,O=C(Nc1cccc(C2=NCCN2)c1)Nc1cccc(C2=NCCN2)c1,-3.81% [at 15.8 µM]
20,CC(=O)c1ccc(OCC(=O)N2CCCCC2)cc1,-6.03% [at 35.3 µM]

row,Compound,cytotoxicity
1,COc1cc(C=O)ccc1OC(=O)C(C)C,3.68%
2,CN[C@@H]1[C@@H](O)[C@@H](O[C@@H]2[C@H](O)[C@H](O[C@H]3OC(CN)=CC[C@H]3N)[C@@H](N)C[C@H]2N)OCC1(C)O (stereo not given in full),-0.273% [at 35.3 µM]
3,CCCCCC1CCCC(=O)O1 (stereo not given),-12.8%
4,CC(C)SCc1ccco1,8.78% [at 35.3 µM]
5,COC(OC)C(C)c1ccccc1 (stereo not given),-3.09%
6,O=c1cc(O)c(Cl)c[nH]1,1.4% [at 35.3 µM]
7,CCCCC(CC)C(=O)OC(C)C (stereo not given),1.96%
8,CCNC(=O)NCCCOc1cccc(CN2CCCCC2)c1,-2.36% [at 35.3 µM]
9,CCOC(=O)CC(CC(=O)OCC)(OC(C)=O)C(=O)OCC,-6.73%
10,O=S(=O)(O)CCO,0.681%
11,CCC(C)(C)C1CCC(=O)CC1,2.39%
12,CCS(=O)(=O)CCn1c([N+](=O)[O-])cnc1C,0.621% [at 35.3 µM]
13,CC(CC(=O)O)CC(C)(C)C (stereo not given),0.0049%
14,CC(=O)OC[C@H]1O[C@@H](OC(C)=O)[C@H](OC(C)=O)[C@@H]1OC(C)=O,-1.26% [at 35.3 µM]
15,Nc1ccc(S(=O)(=O)NC(=O)c2ccccc2)cc1,-4.02% [at 35.3 µM]
16,CC(=O)N(CC(O)CO)c1c(I)c(C(=O)NCC(O)CO)c(I)c(C(=O)NCC(O)CO)c1I (stereo not given),-7.5% [at 35.3 µM]
17,O=CN1CCOCC1,-0.166%
18,CC(=O)N1CCN(c2ccc(O)cc2)CC1,16.6% [at 35.3 µM]
19,O=[Si]=O,-14.4%
20,CCOc1ccc(NC(=O)OC(C)C)cc1OCC,5.88%
